Records with an inconclusive call do not appear. Active and inactive are the calls of the source. How the source made its calls, unless noted: active means hit-call score of the fitted dose curve at least 0.9, where 1 is the maximum; inconclusive means response in the unintended direction; inactive means score below 0.9.
Read-out: not listed separately
Test: CEETOX_H295R_MTT_cell_viability: Viability Assessment in the CeeTox HT-H295R MTT Assay (AID 2283718; active means hit-call score of the fitted dose curve at least 0.9, where 1 is the maximum; inactive means score below 0.9)
Summary of the method: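 MTT reduction (0.5 mg/ml, 4 h at 37 C; absorbance at 570 and 650 nm) gave viability as background-corrected percent change versus controls. H295R cells had 48 h forskolin (10 uM) prestimulation, then 48 h chemical exposure at 0.1% DMSO.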

Row | SMILES | outcome
1 | Cc1ccc(N)cc1N | inactive
2 | Nc1cc2c3c(c1)C(c1ccccc1)=N[C@@H](NC(=O)c1cccnc1)C(=O)N3CC2 | inactive
3 | CCOC(=O)c1ccccc1C(=O)OCC | inactive
4 | c1ccc2c(c1)Nc1ccccc1S2 | inactive
5 | O=P(Oc1ccccc1)(Oc1ccccc1)Oc1ccccc1 | inactive
6 | c1ccc(OP(Oc2ccccc2)Oc2ccccc2)cc1 | inactive
7 | CCOP(=S)(Oc1ccc([N+](=O)[O-])cc1)c1ccccc1 (stereo not given) | inactive
8 | CCC(C)(C)c1ccc(O)cc1 | inactive
9 | CCNc1nc(Cl)nc(NC(C)(C)C)n1 | inactive

Tested on: not listed separately
Test: Tanguay_ZF_120hpf_ActivityScore_legacy: (Legacy) Oregon State University Tanguay Lab 120 Hour Post-fertilization zebrafish Assay Score for Activity (AID 2283742);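 on AC50: dechorionated Tropical 5D wild-type zebrafish embryos held singly per well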
Summary of the method: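 Binary scoring of mortality and morphology by brightfield at 24 and 120 hpf, summarised into one activity score from 18 components relative to DMSO. Wild-type Tropical 5D zebrafish, chorion removed at 4 hpf, static exposure 6–120 hpf, 28 °C.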

Row | SMILES | outcome | AC50
10 | CC(Cl)(Cl)C(=O)O | inactive | –
11 | CCC1(c2ccccc2)C(=O)N=C(O)NC1=O (stereo not given) | inactive | –
12 | CCCCCCCc1ccc(O)cc1 | inactive | –
13 | CCCCN(CCCC)SN(C)C(=O)Oc1cccc2c1OC(C)(C)C2 | inactive | –
14 | OCC1CO1 (stereo not given) | inactive | –
15 | Cc1ccc(N)cc1N | – | 0.00921 µM (active)
16 | ClC1=C(Cl)C2(Cl)C3C(Cl)C(Cl)CC3C1(Cl)C2(Cl)Cl (stereo not given) | inactive | –
17 | [N-]=[N+]=[N-] | inactive | –
18 | CC(C)(C)c1ccc(O)cc1 | – | 42.8 µM (active)
19 | c1nc[nH]n1 | inactive | –
20 | O=C(O)C1C(C(=O)O)C2(Cl)C(Cl)=C(Cl)C1(Cl)C2(Cl)Cl (stereo not given) | inactive | –
21 | CCCCN(CCCC)N=O | inactive | –
22 | O=[N+]([O-])c1ccccc1 | inactive | –
23 | CSC(C)(C)C=NO | inactive | –
24 | c1cc2c3c(cccc3c1)CC2 | inactive | –
25 | Nc1cc2c3c(c1)C(c1ccccc1)=N[C@@H](NC(=O)c1cccnc1)C(=O)N3CC2 | inactive | –
26 | ClC(Cl)c1ccccc1 | inactive | –
27 | CCOC(=O)c1ccccc1C(=O)OCC | inactive | –
28 | COCCOCCO | inactive | –
29 | Cc1ccc(O)cc1C | inactive | –
30 | c1ccc2c(c1)Nc1ccccc1S2 | inactive | –
31 | CCOP(=S)(OCC)SCSCC | inactive | –
32 | O=P(Oc1ccccc1)(Oc1ccccc1)Oc1ccccc1 | inactive | –
33 | c1ccc(OP(Oc2ccccc2)Oc2ccccc2)cc1 | inactive | –
34 | CCN(CC)c1ccccc1 | inactive | –
35 | CCOP(=S)(Oc1ccc([N+](=O)[O-])cc1)c1ccccc1 (stereo not given) | inactive | –
36 | CCC(C)(C)c1ccc(O)cc1 | – | 21.3 µM (active)
37 | O=C(O)C(Cl)Cl | inactive | –
38 | CCCN(CCC)c1c([N+](=O)[O-])cc(C(C)C)cc1[N+](=O)[O-] | inactive | –
39 | CCNc1nc(Cl)nc(NC(C)(C)C)n1 | inactive | –

Tested on: Thyroperoxidase (TPO), gene 445522
Test: CCTE_Simmons_GUA_TPO: CCTE's Guaiacol Assay for Thyroperoxidase (TPO) Inhibition, Simmons Lab (AID 2283750)
Description: CCTE_Simmons_GUA_TPO is a biochemical, single-readout assay that uses microsomes from porcine thyroid gland in a tissue-based cell-free assay. Measurements were taken 0.5 hour after chemical dosing in a 384-well plate.CCTE_Simmons_GUA_TPO is the assay component measured from the CCTE_Simmons_GUA_TPO assay. It is designed to make measurements of enzyme activity, a form of enzyme reporter, as detected with absorbance signals by enzyme activity technology. This is an orthogonal assay to CCTE_Simmons_AUR_TPO run for confirmation.Data from the assay component CCTE_Simmons_GUA_TPO was analyzed at the endpoint, CCTE_Simmons_GUA_TPO, in the positive analysis fitting direction relative to DMSO as the negative control and baseline of activity. Using a type of enzyme reporter, measures of enzyme activity for loss-of-signal activity can be used to understand the binding at the pathway-level as they relate to the gene TPO. To generalize the intended target to other relatable targets, this assay endpoint is annotated to the oxidoreductase intended target family, where the subfamily is peroxidase.
The GUA assay has been described previously for both rat and pig thyroid microsomes (Chang and Doerge, 2000; Paul et al., 2013; Tietge et al., 2013). All reactions were conducted in a final reaction volume of 65 ul. Porcine thyroid microsomes (25 ug) diluted in 45 ul of 200mM potassium phosphate buffer (per well) was dispensed into clear, 384-well plates. Test compounds were administered using the HDRT as described earlier. Guaiacol (10 ul; 35mM final assay concentration) was then added using a BMG Clariostar plate reader equipped with syringe injectors and incubated with test chemical exposure at 37C for 30s. H2O2 (10 ul; 1mM final assay concentration) was then added using syringe injectors to initiate the reaction. The oxidation of guaiacol was monitored during the linear phase (first 80 seconds of the reaction) at 450nm, and the change in absorbance over this period was recorded for data analysis. Three biological replicates of technical singles were run for every chemical concentration tested. A titrated range of MMI served as a positive control for TPO inhibition on each plate ranging from 0.01 to 100 uM final concentration. Test chemicals were administered as a titrated series of 8 concentrations from 5 nM up to 87.5 uM [final] for 30 seconds prior to kinetic endpoint detection at 0.25 second intervals for 80 seconds. Dimethylsulfoxide [DMSO] was used as the vehicle control. Methimazole [MMI] was used as the positive control and was administered as a titrated series of 8 concentrations from 10 nM up to 100 uM [final].

Row | SMILES | AC50 | outcome
40 | [N-]=[N+]=[N-] | 26.5 µM (active) | –
41 | Nc1cc2c3c(c1)C(c1ccccc1)=N[C@@H](NC(=O)c1cccnc1)C(=O)N3CC2 | – | inactive
42 | c1ccc2c(c1)Nc1ccccc1S2 | 100 µM (active) | –

Tested on: not listed separately
Test: ArunA_CellTiter_hNC: Viability Assessment in the ArunA Biomedical's Oris Neural Crest (hNC) Cell Migration Assay (AID 2283752)
Summary of the method: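 hNC cells (H9 ESC-derived), 60,000/well, Matrigel, LIF + bFGF medium; 16 h 37C attachment; 72 h compound in test medium; CellTiter Aqueous One read-out; loss-of-signal vs DMSO baseline.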

Row | SMILES | outcome
43 | Cc1ccc(N)cc1N | inactive
44 | O=C(O)C1C(C(=O)O)C2(Cl)C(Cl)=C(Cl)C1(Cl)C2(Cl)Cl (stereo not given) | inactive
45 | O=P(Oc1ccccc1)(Oc1ccccc1)Oc1ccccc1 | inactive

— PubChem BioAssay (EPA / NIEHS)
